# High-throughput results as filed in PubChem.
# Shiga toxin inh – blocks Shiga toxin action in Vero cells; Vero cells, Shiga toxin protein synthesis inhibition reporter; inhibition, % at 38.7 µM; 290,000 compounds, 9.2% hits; in the data active means inhibition mostly above about 28%, no sharp cut-off; inactive means mostly below about 43%; further: 0% is about no effect
# Pf growth 48h – inhibits P. falciparum growth in the first generation, 48 h; P. falciparum luciferase growth in erythrocytes, 48 h; Potency, µM (series often up to 28.7 µM), for the others: at the top dose activity change, negative = inhibition, most hits filed as inhibitors; 310,000 compounds, 5.9% hits; AID 504832; further: potency means the concentration at half of the fitted maximal effect; on the % scale 0 is the no-effect control and ±100 the full control effect
#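 Firefly luciferase activity from engineered P. falciparum reports growth; inhibitors lower the luminescent signal. Cultures contained 2% hematocrit erythrocytes at 0.1% final parasitemia.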
# NS1 inh – blocks influenza NS1 protein function | Potency, µM (highest dose often 46.1 µM), for inactives: at the highest dose activity, positive = more growth | 270,000 compounds, 0.4% hits | AID 2326; calls by dose curve; further: potency means the concentration at half of the fitted maximal effect; actives are rising curves; nearly all actives have a fitted effect of over 50% in size
#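 A cell-based growth assay was used: compounds that relieve NS1-induced slow growth of budding yeast raise OD600. Assay medium was yeast nitrogen base with ammonium sulphate and -URA supplement, pH 6.0, with 2% galactose.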
# Pf growth 96h – P. falciparum growth inhibition at 96 hour, primary screen for plastid delayed-death inhibitors. AID 504834. Potency, µM (series often up to 28.7 µM), for inactives: top-dose activity change, negative = inhibition, hits mostly inhibitors. P. falciparum luciferase reporter growth, 96 h. 320,000 compounds, 6.9% hits; further: potency means the concentration at half of the fitted maximal effect; on the % scale 0 is the no-effect control and ±100 the full control effect
#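 Infected RBCs, 2% Hct / 0.05% parasitemia final; luciferase-reporter P. falciparum; cpd 96 h, 37 C, 5% CO2; luciferase detection reagent; luminescence.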
# Sm TGR block – blocks Schistosoma mansoni thioredoxin glutathione reductase; Q962Y6; purified TGR, DTNB reduction, TNB absorbance 405 nm; Potency, µM (highest dose often 114 µM), for inactives: at the highest dose activity change, negative = inhibition, usual class: inhibitors; 360,000 compounds, 3% hits; AID 485364; further: potency means the concentration at half of the fitted maximal effect; on the % scale 0 is the no-effect control and ±100 the full control effect; nearly all actives have a fitted effect of over 60% in size
#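 TGR 20 nM + NADPH 100 uM (dispensed conc.), cpd preinc 15 min RT; start with NADPH (500 uM addition) then DTNB (15 mM addition). Kinetic TNB absorbance, 405 nm filter. Four-parameter Hill fit across titration.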
# Cycloheximide cs – counter-screen hit for Shiga toxin inhibitors, cycloheximide. AID 2314. 300,000 compounds, 12% hits. max response, %. cell reporter, cycloheximide protein synthesis inhibition counterscreen; in the data active means max response mostly above about 13%, no sharp cut-off; inactive means mostly below about 14%; further: read at 38.3 µM for the half of the compounds with a filed dose; 0% is about no effect
# Active calls of the source: *; i = inactive; ? = inconclusive; · = no result shown; [ ] = remark or other dose. Rows were chosen to be rich in hits. Some 21% of all compounds tested hit in one or more screens of this group. Unless noted, the call rests on the fitted dose curve; in most records, active means well fitted curve in the direction sought with a large enough effect; inconclusive means small, poorly fitted or top-dose-only effect, or another doubt; inactive means no such curve, though single readings can be large; an effect the other way counts as inactive or inconclusive.
SMILES,Shiga toxin inh,Pf growth 48h,NS1 inh,Pf growth 96h,Sm TGR block,Cycloheximide cs
COc1cc(C(C(=O)NCC2CCCO2)N(C(=O)Cn2nnc3ccccc32)c2ccc(C(C)=O)cc2)ccc1O (stereo unspecified),9.6,6.4%,-6.1%,?,?,2.9
Cc1cccc(-c2cc3nc(C)cc(C)n3n2)c1,74.8*,123.6%,-6.6%,0.0%,8.6%,48.6*
CCOC(=O)N1CCC(NC(=O)c2cc(COc3ccc(F)cc3Cl)on2)CC1,5.0,?,2.9%,34.9%,4.7%,10.8
CCCCC(CC)C(=O)Nc1ccc(Nc2ccccc2)cc1 (stereo unspecified),-6.9,?,5.3%,?,-22.9%,3.9
COCc1cc(C)nc(SCC(=O)Nc2nc(C)cs2)c1C#N,48.8,40.7%,-9.6%,?,-10.8%,23.8*
Cc1ccc(CN(C(=O)c2ccccc2[N+](=O)[O-])C2CCS(=O)(=O)C2)o1 (stereo unspecified),-5.8,13.5%,-8.2%,47.8%,31.6µM*,-2.9
COc1ccc(C(=O)Nc2ccc(-c3nc4cc(C)ccc4o3)c(O)c2)cc1,·,·,·,·,0.6%,·
CSc1cccc(NC(=O)c2ccc3c(c2)CCCN3S(C)(=O)=O)c1,·,·,·,·,-0.1%,·
CC1(c2cc([N+](=O)[O-])cc([N+](=O)[O-])c2)CC(C)(C)N(C(=O)c2ccccc2)c2ccccc21 (stereo unspecified),-8.4,2.33µM*,14.8%,4.3%,1.6%,-3.5
Cc1cc(C[n+]2ccsc2N)c2ncccc2c1,-6.1,25.8%,-5.3%,?,0.4%,1.1
CC(C)CNC(=O)C(=O)N/N=C/c1cccs1,45.8,-9.6%,-6.8%,0.0%,-17.3%,27.8*
O=C(N/N=C/c1ccccc1[N+](=O)[O-])c1ccc2c(c1)OCCO2,61.0*,115.4%,4.2%,202.4%,-15.8%,32.7*
CCn1c(SCC(=O)Nc2ccc(Cl)cc2)nc2nc3c(cc2c1=O)CCCC3,-5.2,?,13.4%,13.1µM*,-2.4%,1.0
CN1CCc2c(sc(NC(=O)C3COc4ccccc4O3)c2C(N)=O)C1 (stereo unspecified),31.8,108.6%,5.1%,71.8%,-18.1%,22.2*
C=CCn1c(=O)/c(=C/c2ccc(O)cc2)s/c1=C(/C#N)c1nnc2n1CCCCC2,12.7,?,-53.3%,?,-12.5%,-1.8
COc1ccc(-c2nc3ccccc3c(C(=O)Nc3ccc(S(=O)(=O)Nc4cc(C)on4)cc3)c2C)cc1,-9.4,10.4µM*,?,?,-11.0%,-2.6
CC(C)NC(=O)C(c1ccc(F)cc1)N(C(=O)CCC(=O)Nc1ccccn1)C1CCCCC1 (stereo unspecified),-3.7,7.8%,-25.2%,33.5%,-5.6%,-1.2
COc1ccc2nc(SCC(=O)/C(C#N)=C(\C)N)[nH]c2c1,96.8*,92.0%,9.8%,i,4.8%,46.6*
O=C(c1ccc(S(=O)(=O)N2CCCC2)cc1)N1CCC(CN2C(=O)c3cccc4cccc(c34)C2=O)CC1,4.8,11.7µM*,7.4%,1.31µM*,1.3%,-0.6
COc1cccc(-c2nc(NCCN3CCOCC3)c3ccccc3n2)c1O,-21.1,?,-6.2%,25.5%,9.5%,-3.6
CCc1nnc(NC(=O)C2CCCN(S(=O)(=O)c3ccc(OC)cc3)C2)s1 (stereo unspecified),72.3*,33.8%,0.3%,34.2%,-11.9%,37.6*
COc1ccc(N(CC(=O)N/N=C(\C)c2ccccc2)S(=O)(=O)c2ccccc2)cc1,-9.5,15.4%,3.3%,-24.5%,6.9%,-6.3
COc1ccc(C(C(=O)NCC2CCCO2)N(C(=O)c2snc(C(N)=O)c2N)c2ccccc2C)cc1OC (stereo unspecified),-13.6,11.7µM*,28.7%,34.0%,0.1%,9.0
COc1ccc(CNC(=O)C2CCN(C(=O)c3csc(Nc4ccc(C)cc4)n3)CC2)cc1,15.7,8.28µM*,-6.0%,-19.5%,-2.2%,9.0
CC(C)[C@H](NC(=O)c1ccco1)C(=O)OCC(=O)Nc1ccccc1OC(F)F,-1.4,-22.4%,·,-9.5%,11.9%,4.2
SMILES,Shiga toxin inh,Pf growth 48h,NS1 inh,Pf growth 96h,Sm TGR block,Cycloheximide cs
COc1ccc(-c2csc(N(CC3CCCO3)C(=O)c3ccco3)n2)cc1 (stereo unspecified),5.0,?,-8.5%,?,-3.8%,0.4
CCOc1ccc(C2CC(=O)n3nc(-c4ccc(C)cc4)nc3S2)cc1OC (stereo unspecified),·,·,·,·,0.8%,·
O=C1CSC(c2ccc3c(c2)OCO3)N1c1ccc(Oc2ccccc2)cc1 (stereo unspecified),-3.1,?,24.7%,0.0%,31.6µM*,-1.0
CC(C)n1nnnc1SCC(=O)NCc1ccc2c(c1)OCO2,-2.2,3.6%,0.8%,?,10.1%,6.5
Cc1ccc(NC(=O)/C=C/c2ccc(Cl)cc2)c(Br)c1,·,·,·,·,2.0%,·
CC(=O)C1=C(O)C(=O)N(c2ccc(Br)cc2)C1c1ccc(Cl)cc1 (stereo unspecified),·,-6.2%,-3.6%,104.1%,-20.7%,0.8
COc1cc(/C=C2\CC/C(=C\c3cc(OC)c(OC)c(OC)c3)C2=O)cc(OC)c1OC,-1.2,2.62µM*,-0.1%,2.08µM*,-15.9%,-3.8
O=C(Nc1ccc(F)cc1F)c1cc2ccccc2oc1=O,52.6*,-0.8%,17.0%,104.1%,-34.3%,19.7*
COc1cc(/C=C2\CCc3ccccc3C2=O)cc(OC)c1OC,31.5*,-26.7%,-13.9%,35.1%,-16.3%,17.6*
CN1CCN(C(=O)/C(=C/c2ccc([N+](=O)[O-])cc2)NC(=O)c2ccccc2)CC1,-8.7,14.9%,9.7%,22.8%,-4.7%,-6.1
Cc1ccccc1N(Cc1cc(=O)[nH]c2ccccc12)C(=O)CCl,0.4,4.65µM*,5.3%,1.85µM*,14.1µM*,9.9
CC1CCN(S(=O)(=O)c2ccc(S(=O)(=O)N3CCC4(CC3)OCCO4)cc2)CC1,-4.3,0.3%,3.8%,56.8%,1.9%,4.5
C/C(=N\NC(=O)c1c[nH]c2ccccc12)c1ccc(C)o1,12.3,·,-1.0%,0.928µM*,-10.6%,2.9
CCN1c2ccccc2-c2nc3ccccc3n2C1c1ccccn1 (stereo unspecified),32.6,?,-148.0%,?,0.0%,1.7
COc1ccc(CNC(=O)CN2C(=O)C(c3ccccc3)Oc3cccnc32)cc1 (stereo unspecified),14.5,-3.4%,-5.5%,?,1.2%,-2.6
CN(C)/C=C/C(=O)c1ccc(F)cc1,98.8,-4.3%,-35.6%,93.1%,-25.7%,21.4*
O=S(=O)(Nc1cccc(-c2nc3cccnc3s2)c1)c1ccc2c(c1)OCCO2,32.9,1.7%,-32.1%,17.4%,-1.8%,-1.9
O=C(NC1CCCCC1)C(c1ccncc1)N(C(=O)Cc1cccs1)c1ccccc1 (stereo unspecified),-22.6,9.4%,4.5%,2.9%,2.0%[57.1 µM],-3.2
C=C1C[C@H]2[C@@H]3C=C(C)C4=CC(=O)CC[C@]4(C)[C@H]3CC[C@]2(C)[C@@]1(OC(C)=O)C(C)=O,13.2,9.28µM*,·,?,?,-9.6
Cc1csc(N(C(=O)c2cccc(S(=O)(=O)N3CCCC3)c2)c2ccccc2)n1,43.2,·,8.8%,?,-2.4%,13.0
COc1ccc(C(CNC(=O)c2ccc(S(=O)(=O)N3CCCC3)cc2)N2CCOCC2)cc1 (stereo unspecified),-2.4,?,6.8%,?,-7.1%,1.0
COc1ccc(C)cc1N(C(=O)c1ccccc1)c1nc2ccccc2s1,-1.9,11.7µM*,6.9%,13.1µM*,-0.6%,-0.3
Cc1ccc(N2C(=O)c3ccc(N)cc3C2=O)cc1C,118.7*,144.9%,-34.0%,4.0%,-2.9%,30.8*
COc1cc(NC(=O)CSc2ccc(-c3ccco3)nn2)cc(OC)c1,-15.2,-5.4%,10.7%,10.4µM*,31.6µM*,-0.6
Cc1nc2ncnn2c(C)c1Cc1cccc(C(F)(F)F)c1,-5.6,?,·,?,?,-1.2
COc1ccc(NC(=O)COc2ccc(N(C)S(=O)(=O)c3ccc(Cl)cc3)cc2)cc1OC,·,?,·,?,-5.0%,·
